# Compounds with a hit are over-represented: about 6.2% of the library has one in this group of screens.
# RORg inh: qHTS for inhibitors of ROR gamma transcriptional activity | Nuclear receptor ROR-gamma (Mus musculus), P51450 | Drosophila S2 Gal4-RORgamma UAS-luciferase reporter, 20 h | Potency, µM (doses to about 53.6 µM), usual class: inhibitors | 310,000 compounds, 5.4% hits | AID 2551, 2010; further: nearly all actives have a fitted effect of over 60% in size
# Target sequence (P51450 whole entry, looked up, the tested form may be a part): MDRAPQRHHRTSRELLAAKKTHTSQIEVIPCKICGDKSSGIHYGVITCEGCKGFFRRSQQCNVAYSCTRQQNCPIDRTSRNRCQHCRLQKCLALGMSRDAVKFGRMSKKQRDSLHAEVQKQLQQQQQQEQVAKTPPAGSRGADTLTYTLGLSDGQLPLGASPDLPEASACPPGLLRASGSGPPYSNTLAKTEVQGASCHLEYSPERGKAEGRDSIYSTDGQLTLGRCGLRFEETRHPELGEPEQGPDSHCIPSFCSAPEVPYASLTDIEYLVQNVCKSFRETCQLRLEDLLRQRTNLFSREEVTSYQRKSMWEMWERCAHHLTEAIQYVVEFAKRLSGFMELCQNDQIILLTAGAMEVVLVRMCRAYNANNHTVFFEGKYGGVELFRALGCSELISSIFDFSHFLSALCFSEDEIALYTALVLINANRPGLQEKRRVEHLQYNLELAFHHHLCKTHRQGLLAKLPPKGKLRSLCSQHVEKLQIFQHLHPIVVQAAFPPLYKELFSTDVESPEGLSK
#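 Stably transfected Drosophila Schneider cells are the test system, with ROR gamma fused to Gal4 and luciferase under UAS control; luminescence is read after 20 hr of 700 uM copper sulfate induction at ambient temperature.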
# VP16 counter: VP16 counterscreen qHTS for inhibitors of ROR gamma transcriptional activity. Drosophila S2 Gal4-VP16 UAS-luciferase, luminescence, 20 h. Potency, µM (titrated, usually from 53.6 µM), usual class: inhibitors. 310,000 compounds, 3.5% hits;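 further: Gal4-VP16 expression switched on by copper sulfate through the metallothionein promoter; nearly all actives have a fitted effect of over 50% in size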
# Luc counter: Counterscreen for Luciferase (Kinase-Glo TM) Inhibition. Potency, µM (highest dose often 38.3 µM), most hits filed as inhibitors. Luciferin 4-monooxygenase (Photuris pensylvanica), Q27757. 200,000 compounds, 0.28% hits. AID 1379, 2008. Kinase-Glo luciferase, ATP luminescence, 8 min; further: nearly all actives have a fitted effect of over 60% in size
#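 Compounds were added to a substrate mix at pH 7.2 (50 mM imidazole, 10 uM ATP, within the enzyme's linear range), followed by Kinase-Glo detection reagent; luminescence was measured after 8 minutes at ambient temperature.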
# Hits are given with their value; n = inactive; u = inconclusive; x = not tested or not shown; [ ] = remark or other dose. The call rests on the fitted dose curve; in most records, active means well fitted curve in the direction sought with a large enough effect; inconclusive means small, poorly fitted or top-dose-only effect, or another doubt; inactive means no such curve, though single readings can be large; an effect the other way counts as inactive or inconclusive.
SMILES,RORg inh,VP16 counter,Luc counter
O=C1c2ccccc2C(=O)c2c1ccc(C(=O)O)c2-c1ccc2ccccc2c1,x,x,n[7.66 µM]
Cc1ccc(NC(=O)CCS(=O)(=O)c2ccc3c(c2)NC(=O)C(C)S3)cc1Cl (stereo not drawn),n,n,x
COc1cc(OC)cc(C(=O)NC(=S)NNC(=O)[C@H]2C[C@@H]2c2ccccc2)c1,14.1µM,u,x
N=C(N)SCCN1CCCCC1,x,x,n[7.66 µM]
COc1cc(/C=N/NC(=O)CNC(=O)c2ccncc2)ccc1O,n,n,x
CN1CCN(NC(=O)Nc2ccc(Br)cc2Cl)CC1,n,n,x
Cc1c(C)c2ccc(OCC(=O)N3CC[C@@]4(O)CCCC[C@H]4C3)c(C)c2oc1=O,n,n,x
O=C(CCS(=O)(=O)Cc1ccccc1)Nc1ncc([N+](=O)[O-])s1,7.9µM,u,x
COC(=O)c1cnn(-c2ccc(F)cc2F)c1/C=N/NC(N)=S,n,n,x
COc1ccc(-n2cc(-c3ccccc3)[nH]c2=S)c(OC)c1,2.51µM,7.94µM,x
CCNc1nc(NCC)nc(N/N=C/c2ccc([N+](=O)[O-])o2)n1,u,n,n
Cc1cc(C)n(-c2nc3ccccc3c(=O)n2OCc2ccc(Cl)cc2)n1,10µM,u,n
CN(C)S(=O)(=O)c1cccc(C(=O)Nc2n[nH]c(C(F)(F)F)n2)c1,n,n,x
CN(C)c1ccc(/C=C2\C(=O)Nc3ccccc32)c2ccccc12,n,n,x
NNC(=O)CSc1nc(-c2ccccc2)cn1-c1ccccc1,5.6µM,n,x
COc1ccc(S(=O)(=O)N2CC(O)C[C@H]2C(=O)OCC(=O)N2CCCCCC2)cc1 (stereo partly drawn),n,n,n
Cc1ccc(NC(=S)NNC(=S)NC2CCCCC2)cc1,15.8µM,u,n
O=C1C=CC(=O)N1CCNc1ncc(C(F)(F)F)cc1Cl,5.01µM,6.31µM,n
CCOC(=O)c1c(NC(=O)CSc2nnc(-c3ccco3)o2)sc(C(C)=O)c1C,n,n,n
O=S(=O)(c1cccs1)N1CCN(c2cccc(Cl)c2)CC1,n,n,x
COc1ccc(NS(=O)(=O)c2ccc(NC(=S)NC(=O)C(C)C)cc2)cc1,n,n,n
O=C1/C(=C/c2cccnc2)CCc2c1[nH]c1ccccc21,n,n,n
O=S(=O)(NCc1ccccn1)c1ccc(Cl)s1,8.91µM,u,n
O=C(NCCC1=CCCCC1)c1ccc(Br)o1,n,n,n
COc1ccc(-c2c(N)n[nH]c2C)cc1OC,n,n,n
SMILES,RORg inh,VP16 counter,Luc counter
O=C(/C(=N\Nc1ccc([N+](=O)[O-])cc1)Sc1nnnn1-c1ccccc1)c1ccccc1,u,u,n
O=C(NNC(=O)C1CC1c1ccccc1)Nc1ccccc1 (stereo not drawn),n,n,n
CC(=O)/C(=N\Nc1ccccc1Cl)Sc1cccc2cccnc12,2.82µM,4.47µM,n
O=C(N/N=C/c1ccc(O)c(O)c1O)/C(=C/c1ccc([N+](=O)[O-])cc1)NC(=O)c1ccccc1,n,n,n
COc1ccc(N2CCN(C(=S)Nc3ccc(F)cc3)CC2)cc1,n,n,x
COc1ccc(C2=Nn3c(nnc3-c3ccccc3C)SC2)cc1OC,n,n,x
Cc1ccc(NC(=O)c2ccccc2NS(=O)(=O)c2ccc(F)cc2)cc1S(=O)(=O)N1CCCCC1,u,10µM,n
COc1cccc(C(=O)CC(=O)C(=O)Nc2cccc([N+](=O)[O-])c2C)c1,14.1µM,u,x
CCCCNC(=S)NCc1ccc2c(c1)cc(C)n2C,11.2µM,u,n
CN1C(=O)[C@H]2[C@@H](C3CC3)N3C(=O)CN(CC4CC4)C(=O)[C@@]3(C)[C@H]2C1=O,n,n,x
Cc1ccc(NC(=O)CCCNC(=O)c2ccc(Cl)cc2)c(Br)c1,n,n,x
CCCc1ccc2oc(C(=O)N3CCC(COC)C3)c(C)c2c1 (stereo not drawn),n[1.91 µM],n,x
Cc1cc(=O)oc2cc(O)cc(O)c12,n,n,x
NC(=O)CSc1nc(-c2ccccc2)c(-c2ccccc2)o1,n,n,n
Cc1ccc(N(CCCCN2C(=O)c3ccccc3C2=O)C(=O)c2ccc(Cl)s2)cc1,n,n,n
COc1cccc(C=Nc2ccc3c(c2)OCCO3)c1O,u,n,7.9µM
COc1ccc(/C=N/NC(=O)CC(=O)NC2CCCCC2)cc1,n,n,n
COC(=O)c1ccc2c(c1)N(Cc1cc(C)ccc1C)C(=O)c1ccccc1S2=O (stereo not drawn),n,n,n
CCOC(=O)c1ccc2c(c1)n(CC)c(C)[n+]2CC,n,n,n
Cc1cccc(C)c1NC(=O)COC(=O)c1cc(-c2cccnc2)nc2ccccc12,n,n,n
O=C(O)c1ccc(/C=C2\COc3ccccc3C2=O)cc1,7.1µM,6.3µM,x
Cc1cccc(C)c1NC(=S)NCc1ccccc1,n,n,n
COc1cc(NC(=S)Nc2cccnc2)cc(OC)c1,10µM,u,n
CCCCCOc1ccc(C(=O)NC(C(=O)O)C(C)C)cc1 (stereo not drawn),n,n,n
COCCNC(=O)c1ccc(NS(=O)(=O)c2ccc3[nH]c(=O)[nH]c3c2)cc1,n,n,x
SMILES,RORg inh,VP16 counter,Luc counter
COc1ccc(/C=C/C(=O)c2ccc(Cl)s2)cc1O,n,n,n
O=P1(O)OP(=O)(O)OP(=O)(O)O1.[Al],n,n,x
Nc1nonc1NN=C1CCCCC1,n,u,x
O=C(NCc1ccco1)c1sc2cc(Cl)ccc2c1Cl,n,n,n
CCC1=NN(C(=O)C(=O)NCCc2ccccc2)C(O)(C(F)(F)F)C1 (stereo not drawn),0.631µM,1.78µM,n
COc1ccc(N(CC(=O)N/N=C/c2ccccc2F)S(=O)(=O)c2ccccc2)cc1,n,n,x
NCCCC[C@H](NC(=O)[C@H](Cc1c[nH]c2ccccc12)NC(=O)[C@H](CC(=O)O)NC(=O)[C@H](Cc1cnc[nH]1)NC(=O)[C@H](CO)NC(=O)[C@H](Cc1c[nH]c2ccccc12)NC(=O)[C@H](Cc1cnc[nH]1)NC(=O)[C@@H]1CCC(=O)N1)C(=O)N1CCC[C@H]1C(=O)NCC(N)=O,n,n,x
CCC(CO)n1c(=S)[nH]c2cc(OC)c(OC)cc2c1=O (stereo not drawn),11.2µM,u,n
CCCCCOc1ccc(Br)cc1/C(C)=N/NC1=NCCN1,2.5µM,u,n
Nc1n[nH]c(CO)n1,n,n,x
O=c1c(CCc2ccccc2)nc2cnc(Nc3ccccc3)nc2n1C[C@H]1CCCO1,n,n,x
CC(C)(C)NNC(=S)Nc1cccc(C(F)(F)F)c1,1µM,3.16µM,x
COc1ccc(S(=O)(=O)c2nnn(-c3ccccc3Cl)c2N)cc1,u,n,n
CN(C(=O)CCl)C1CCCc2ccccc21 (stereo not drawn),u,n,n
CCCCCC(=O)Nc1ccc(N2CCN(CC)CC2)c(Cl)c1,n,u,n
COC(=O)c1ccc(NC(=O)CN(Cc2ccc(Cl)cc2)S(C)(=O)=O)cc1,n,n,n
S=C(NCc1cccs1)Nc1cc(Cl)cc(Cl)c1,13µM,u,x
CC(C)CNC(=O)c1nn(Cc2ccccc2)c(=O)c2ccccc12,n,n,x
Fc1ccccc1-n1cc(-c2ccccc2)[nH]c1=S,2.51µM,15.8µM,n
O=c1oc2ccccc2c(Nc2cccc3cccnc23)c1[N+](=O)[O-],11.2µM,n[10 µM],n
O=C1N/C(=C/c2cccn2-c2ccc(F)cc2)C(=O)N1Cc1ccccc1F,n,n,n
CCC(C)C(=O)OCC1(c2ccc(C)cc2OC(=O)C(C)C)CO1 (stereo not drawn),n,u,x
NS(=O)(=O)c1ccc(CNC(=O)C(Cc2ccccc2)NS(=O)(=O)c2ccccc2F)cc1 (stereo not drawn),n,n,x

# Compound activity: PubChem BioAssay, National Center for Advancing Translational Sciences (NCATS)
